Measurements reported in the supplement of paper PMC11577813, “Eurasian spruce bark beetle detects lanierone using a highly expressed specialist odorant receptor, present in several functional sensillum types” (BMC Biology, 2024).
± gives the standard deviation of the averaged measurements.

Tested on: (4S)-cis-verbenol A-neuron OSN class
Assay: net action potential response of A-neuron (blank-subtracted) (spikes/s (Hz)); higher = stronger excitation
Settings: 10 µg on filter paper; neuron: A neuron (large spike amplitude)
Experimental: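 Single sensillum recordings from antennal olfactory sensilla of live adult Ips typographus. Each compound was 10 µg in paraffin oil on filter paper, delivered as a 0.5 s puff. Net response = spikes in the first 0.5 s of response minus the 0.5 s pre-stimulus count, doubled to give Hz, with blank response subtracted. Values are for the large-spike A-neuron class of each of seven sensillum types that co-house the lanierone B-neuron; N = 1-4 sensilla, averaged.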

Row | Structure (SMILES) | net action potential response
1 | Cc1ccccc1 [Toluene] | 1.33 ± 6.4
2 | C=CCc1ccc(OC)cc1 [Estragole] | -2 ± 3.5
3 | O=Cc1ccccc1 [Benzaldehyde] | 2 ± 6
